ChEMBL document CHEMBL3988442, “University of Dundee, Small-Polar-MMV Screening Library” (2021)
Hit rate of the full screen: of about 48,000 compounds, about 13,000 (27%) showed an effect of 50% or more. The list shows a part of the results.

Test system: Wolbachia pipientis
Test: Anti-Wolbachia Cell-Based Screen
Format: functional
Set-up: scale not given: in the data most compounds retested in dose-response had high values
Details: 5 µM

Compound | Percent Effect
CCn1cc(S(=O)(=O)Nc2cccnc2-n2cccn2)nc1C | -8.927%
Cc1ccc(S(=O)(=O)Nc2ccc(=O)n(C)c2)cc1 | -12.63%
Cc1cccc(S(=O)(=O)N2CSCC2C(=O)NC(C)(C)C)c1 (stereo not drawn) | -10.25%
N#CC1(NC(=O)COC(=O)Cn2cccn2)CCCC1 | 0.9044%
CN(Cc1ccccc1OC(F)(F)F)C(=O)C1CC1 | 0.731%
NC(=O)CN1CCCC1c1ccccc1Br (stereo not drawn) | -4.067%
Cc1cc(C)c(CCNC(=O)NCCCC(N)=O)c(C)c1 | -1.921%
CC(C)c1ccc(CC2(C)Cc3cc(CC(=O)O)ccc3O2)cc1 (stereo not drawn) | 103.5%
CC(C)c1noc(C(C)N2CCN(Cc3ccsc3)CC2)n1 (stereo not drawn) | 12.33%
Cc1cccc(N2CCCC3(C2)CN(S(C)(=O)=O)CCO3)c1 (stereo not drawn) | -0.08325%
Cc1nc(CN2C(=O)COC3(CCN(CC4CC4)CC3)C2C)cs1.O=C(O)C(F)(F)F (stereo not drawn) | 98.79%
O=C(Nc1ccc(-c2csnn2)cc1)N1CCC(N2CCCC2)C1 (stereo not drawn) | 0.9%
OCCOc1ccc(NCc2cc(F)cc3cccnc23)cn1 | -4.55%
CCn1ccc(NC(=O)CN2C(=O)CC(C)(C)c3ccccc32)n1 | 127.7%
Cc1cc(C(=O)Nc2ccc3c(c2)N(C)CCN(C)C3)on1 | 108.1%
CCOc1cc(=O)n2c(c1C(=O)OCc1ccc(C)cc1)CCCC2 | 83.47%
CC(C)N1C(=O)C[C@H]2[C@@H]1CCN2C(=O)c1ccco1 | -5.125%
CCC(=O)N1CCC2(CC1)COc1ccccc1S(=O)(=O)N(C)C2 | 3.45%
CN(C)C(=O)N1CC(=O)NCC12CCN(C(=O)c1ccco1)C2 (stereo not drawn) | -32.82%
Cc1nc[nH]c1CNC1CC(=O)N(CCc2cccc(Cl)c2)C1 (stereo not drawn) | 94.18%
CCN(CC)CCCC(C)NC(=O)c1cccnc1-n1cccn1 (stereo not drawn) | -4.775%
CCOc1cc(CNCc2cnc(C)cn2)c(Cl)cc1OC(C)C | -9.744%
NC(=O)Cn1ccc(NC(=O)C2(c3ccc(F)cc3)CC2)n1 | -13.95%
CS(=O)(=O)c1snnc1C1CCN(Cc2ccc3nccnc3c2)CC1 | 138.8%

Compound | Percent Effect
Cc1ccc(C(=O)N2C[C@@H](OCC3CCOCC3)[C@H]3OCCC[C@H]32)o1 | -9.797%
O=C(NCc1cn2cccnc2n1)C1CC(=O)N(Cc2cccnc2)C1 (stereo not drawn) | -8.48%
CN(C)Cc1nnc(C2CCCN(Cc3ccc(Cl)s3)C2)n1C (stereo not drawn) | -1.038%
COc1ccccc1C(=O)N1CCN(CCc2scnc2C)CC1 | -5.378%
Cn1ccc(C(=O)Nc2nc(-c3ccc(Cl)cc3)n[nH]2)cc1=O | 5.787%
NC(=O)CN1CCC(C(=O)NCc2nc(-c3ccc(F)cc3)cs2)CC1 | 0.3881%
CCN1CCCC(c2c(-c3ccccc3)ncn2Cc2cccnc2)C1 (stereo not drawn) | -13.51%
Cc1nc(CN2C[C@@H](CN3CCOCC3)[C@@H](CO)C2)c2ccccn12 | 6.539%
Cc1nc(Cn2c3c(ccc2=O)CC(NC(C)C)CC3)cs1.O=C(O)C(F)(F)F.O=C(O)C(F)(F)F (stereo not drawn) | 95.6%
COCC(O)CN1CCC(=O)N(CC2CC2)Cc2ccccc21 (stereo not drawn) | 108.3%
CCOCC(=O)N1C[C@@H](O)[C@H](N2CCN(c3ccccc3)CC2)C1 | 110.9%
NC(=O)C1CN(C(=O)C2(c3ccc(F)cc3F)CCCC2)CCO1 (stereo not drawn) | -8.523%
Cc1ccc(Cl)c(NC(=O)c2cccc(CN3CC[C@H](O)C3)c2)c1 | 25.72%
O=C(NC1=NCCS1)C1CSCN1C(=O)C1CCCC1 (stereo not drawn) | -6.178%
O=C(C[S+]([O-])Cc1cccc(Cl)c1)NC1CCCC1 (stereo not drawn) | -4.291%
Fc1cccc(-c2cccc(N3CCC(NC4CCCOC4)CC3)c2)c1 (stereo not drawn) | 80.75%
CC(c1ccco1)N(C)Cc1nc2c(cnn2C)c(=O)[nH]1 (stereo not drawn) | 2.011%
CC(O)CN1CCN(C(=O)CCOc2ccccc2F)CC1 (stereo not drawn) | 109.3%
NC(=O)c1cc2c(nc1-c1ccoc1)CCC2 | -15.41%
COc1c(CNCCC(=O)Nc2cccc(C)n2)c(C(C)C)nn1C | -41.29%
Cc1csc2cc(C(=O)NC3CCCC3)cnc12 | 127%
CN1CCN(C(=O)C2(NC(N)=O)CCCCC2)Cc2ccccc21 | -12.44%
COCCCC1(C(=O)O)CCCN(C(=O)c2ccc(C(C)C)[nH]c2=O)C1 (stereo not drawn) | 4.25%
CC(C)c1ncc(CN2CCCC2c2[nH]ncc2C(=O)N(C)C)cn1 (stereo not drawn) | 138.1%
